4-MU autofl = qHTS Assay for Spectroscopic Profiling in 4-MU Spectral Region | compound autofluorescence, 340/450 nm, 4-MU equivalents; hits give high values | max dye-equivalent concentration, M | 59,000 compounds, 11% hits | AID 589, 2007; in the data active means max dye-equivalent concentration above about 10 nM; inconclusive means mostly about 1.1 nM to 9.6 nM
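Intrinsic fluorescence at 340/450 nm (ex/em) was read after 15 min at room temperature in pH 8.0, 100 mM Tris. Each compound concentration expressed as 4-MU-equivalent concentration from a six-point 4-MU standard series on each plate.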
GBA activity = Glucocerebrosidase | Potency, µM | 48,000 compounds, 1.1% hits | purified enzyme, resorufin glucoside fluorescence (screen aimed at inhibitors), 20 min | AID 360, 2006; in the data active means potency below about 15 µM; inconclusive means mostly about 16 µM to 33 µM;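 further: potency means the concentration at half of the fitted maximal effect; the screen sought inhibitors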
Target sequence (P04062 whole entry, looked up): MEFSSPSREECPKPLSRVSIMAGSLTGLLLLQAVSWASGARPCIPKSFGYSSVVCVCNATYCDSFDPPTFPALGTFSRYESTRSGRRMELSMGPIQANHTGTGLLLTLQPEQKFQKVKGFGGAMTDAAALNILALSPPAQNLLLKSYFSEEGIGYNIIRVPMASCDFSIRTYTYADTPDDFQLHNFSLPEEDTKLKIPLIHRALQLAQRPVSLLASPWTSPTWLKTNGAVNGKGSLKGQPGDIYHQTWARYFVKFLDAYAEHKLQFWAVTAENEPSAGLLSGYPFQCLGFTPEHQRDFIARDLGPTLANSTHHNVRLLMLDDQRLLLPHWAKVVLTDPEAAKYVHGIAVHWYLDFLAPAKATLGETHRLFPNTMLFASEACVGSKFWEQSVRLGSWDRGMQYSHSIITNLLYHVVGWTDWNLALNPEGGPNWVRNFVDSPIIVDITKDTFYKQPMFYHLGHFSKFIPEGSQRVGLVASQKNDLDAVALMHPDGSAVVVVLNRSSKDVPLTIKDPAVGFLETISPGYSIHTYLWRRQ
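Compounds titrated against 0.2 nM normal enzyme, 30 uM resorufin beta-D-glucopyranoside substrate, citrate/phosphate buffer with taurocholate and tween-20, pH 5.9. Reaction ran 20 min at room temperature; fluorescence (Ex 548/Em 600) gave AC50.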
HADH2 inhib = qHTS Assay for Inhibitors of HADH2 (Hydroxyacyl-Coenzyme A Dehydrogenase, Type II) | AID 886, 2007 | 73,000 compounds, 3.4% hits | 3-hydroxyacyl-CoA dehydrogenase type-2 (Homo sapiens), Q99714 | recombinant HADH2, NADH fluorescence, beta-hydroxybutyryl-CoA | Potency, µM (series often up to 57.1 µM), inactives show at the top dose activity change, negative = inhibition, usual class: inhibitors; further: potency means the concentration at half of the fitted maximal effect; on the % scale 0 is the no-effect control and ±100 the full control effect; nearly all actives have a fitted effect of over 60% in size
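Activity measured as NADH fluorescence gain (360/450 nm), taken as the change between first and last reads of a 4-min kinetic run. Conditions: pH 9.0 Tris buffer, 20 nM E. coli-expressed His-tagged enzyme, 1 mM NAD+, 90 uM beta-hydroxybutyryl-CoA; 15-min compound preincubation.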
AID923 = qHTS Assay for Allosteric/Competitive Inhibitors of Caspase-1: Spectroscopic Profiling in AFC Spectral Region; 75,000 compounds, 1.1% hits; Potency, µM (series often up to 57.5 µM), inactives show top-dose fluorescence increase, most hits filed as activators; compound fluorescence, AFC spectral region (405/520 nm); further: potency means the concentration at half of the fitted maximal effect; 0% is about no effect
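Titrations up to 57 uM read every 20 sec for 3 min (405/520 nm) with 50 nM caspase 1 and 5 uM Ac-WEHD-AFC, pH 7.5 HEPES buffer. Fluorescence-vs-time intercept gave baseline, scaled against on-plate AFC standard.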
A350 autofl = qHTS Assay for Spectroscopic Profiling in A350 Spectral Region; AID 590, 2007; Compound autofluorescence, 340/450 nm, Alexa 350 dye-equivalents; hits give high values; 59,000 compounds, 11% hits; max dye-equivalent concentration, M; in the data active means max dye-equivalent concentration above about 10 nM; inconclusive means mostly about 1.1 nM to 9.6 nM
HSD17B inh = qHTS Assay for Inhibitors of HSD17B4, hydroxysteroid (17-beta) dehydrogenase 4; Potency, µM (series often up to 57.1 µM), without a hit: at the top dose activity change, negative = inhibition, usual class: inhibitors; recombinant HSD17B10, NADH fluorescence kinetic; 75,000 compounds, 7.6% hits;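 further: the protocol describes HADH2 (HSD17B10) and not the HSD17B4 of the title; potency means the concentration at half of the fitted maximal effect; on the % scale 0 is the no-effect control and ±100 the full control effect; nearly all actives have a fitted effect of over 70% in size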
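His-tagged E. coli-expressed HADH2 at 20 nM in 100 mM Tris-HCl pH 9.0 with 0.01 % Tween-20, preincubated 15 min with compound at room temperature. Reaction with 1 mM NAD+ and 90 uM beta-hydroxybutyryl coenzyme A; NADH fluorescence (360/450 nm) read kinetically over 4 min, last minus first point.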
Starred values were filed as active, the others as inactive; i = inactive; ? = inconclusive; . = no result shown; ! = a repeat was not active; [ ] = another dose, or the depositor's remark. In the library only some 13% were active in any assay of this set; here they are far more common. Unless noted, the call rests on the fitted dose curve; in most records, active means well fitted curve in the direction sought with a large enough effect; inconclusive means small, poorly fitted or top-dose-only effect, or another doubt; inactive means no such curve, though single readings can be large; an effect the other way counts as inactive or inconclusive.

SMILES | 4-MU autofl | GBA activity | HADH2 inhib | AID923 | A350 autofl | HSD17B inh
CCn1cc(C(=O)O)c(=O)c2cnc(N3CCNCC3)nc21 | i | . | -4.3%[25.6 µM] | 0.3% | i | -7.5%
Cc1n[nH]c(C)c1S(=O)(=O)N1CCN(c2ccccn2)CC1 | i | >76.9 | 2.9% | -1.2% | i | 25.1µM*
Cc1ccc(C2CC(c3cccs3)n3nc(N)nc3N2)cc1 (stereo not drawn) | 2.23e-08M* | . | . | . | 2.52e-08M* | .
Cc1ccc(N)cc1O | . | . | -22.7% | 16.9% | . | -5.7%
CC(C)(C)[Si](C)(C)c1c2c(nc3ccc(OCc4ccccc4)cc13)-c1cccc(=O)n1C2 | . | . | -14.1% | 6.7% | . | 31.6µM*
N#Cc1cccc(-c2nc(NCc3cccs3)c3ccccc3n2)c1 | i | . | -13.9% | 0.6% | i | ?
CCCC(=O)N(c1ccc2oc(=O)sc2c1)S(=O)(=O)c1ccccc1 | i | >76.9 | 31.6µM* | -2.9% | i | 25.1µM*
CN(C)c1ccc(-c2ccc3ncnc(NCc4ccccc4)c3c2)cc1 | i | . | 11.5% | 10.5% | i | -22.1%
CC1(C)CC(=O)C(C(c2ccco2)C2C(=O)CC(C)(C)CC2=O)C(=O)C1 | i | >76.9 | ? | 0.5% | i | 25.1µM*
Cc1cc(C)c2nc(SCC#N)cc(C)c2c1 | i | ? | -6.0% | 1.1% | i | -3.6%
C/C(=C1/SC(N2CCOCC2)=NC1=O)c1ccc(Cl)cc1 | 1.05e-08M* | >76.9 | 10.4% | 1.6% | 1.53e-08M* | 9.0%
O=C(NCCO)c1ccc(Cc2nc3ccccc3[nH]2)cc1 | . | . | 4.4% | 0.8% | . | 4.9%
O=C(Nc1cccc(-c2nc3cc(Cl)ccc3o2)c1)C1CCCO1 (stereo not drawn) | i | . | 14.4% | 0.0% | i | ?
Cc1noc(C)c1-c1cncnc1NC1CC1 | ? | . | ? | -0.3% | ? | -29.0%
CCCC(=O)Nc1cccc(-c2nc3ccccc3o2)c1 | i | >76.9 | ? | -1.6% | i | 25.1µM*
COc1ccc2c(c1)Cc1cc(N=[N+]([O-])c3ccc4c(c3)Cc3cc(OC)ccc3-4)ccc1-2 | i | . | ? | -2.4%[11.5 µM] | i | ?
O=c1cnnc(SCCc2ccccc2)[nH]1 | 7.01e-07M* | >76.9 | 200.9% | 16.9% | 5.79e-07M* | 25.1µM*
CCCC(=O)Nc1cccc(-c2nc3cc(C)c(C)cc3o2)c1 | . | . | 31.8%[11.4 µM] | 3.0% | . | 25.1µM*
COc1ccc2nc3c(c([Si](C)(C)C(C)(C)C)c2c1)Cn1c-3cccc1=O | . | . | ? | -2.3% | . | ?
Cc1cc(-c2ccccc2)nc2cc(C(=O)NCCCn3ccnc3)nn12 | 6.33e-08M* | >76.9 | 14.3% | 4.3% | 5.63e-08M* | 25.1µM*
CC1=CCc2c(cc3oc(C)cc(=O)c3c2O)OC1 | . | . | . | 8.6% | . | -28.1%
Cc1cc(-c2ccccc2)nc2cc(C(N)=O)nn12 | 5.21e-08M* | >76.9 | 31.6µM* | 4.5% | 6.31e-08M* | 31.6µM*
COc1ccc(OCC(=O)Nc2cccc(-c3nc4ccccc4o3)c2)cc1 | . | . | ? | -0.4% | . | 25.1µM*
CNC(=O)C1=NCCCc2cc(OC)c(OC)cc21 | 2.71e-06M* | >76.9 | ? | 2.5% | 2.33e-06M* | 6.4%
N#CCCSc1ncnc2c1oc1ccccc12 | 3.11e-08M* | >76.9 | -1.5% | -0.2% | 5.19e-08M* | 4.7%

Screening data (PubChem)
